Test results published in PubChem BioAssay (NCI).
The panel holds about 79,000 compounds, 15% with a hit somewhere; the sample as a whole holds those more often. Values without a mark were called inactive. Calls of active or inactive are those of the source. Rule as the data show it: active = growth inhibition above about 70%; inactive = the rest. Where a SMILES comes first, the peptide text is derived from it. The star is where a group is joined. Trt = c1ccc(C(c2ccccc2)(c2ccccc2)*)cc1; OtBu = CC(C)(C)O*

Test: NCI Yeast Anticancer Drug Screen. Data for the cln2 rad14 strain (AID 165);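 also: 0% = growth equal to vehicle treated cultures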
Conditions: S. cerevisiae cln2 rad14 strain, at 50.0 µM (retest, dose inferred, filed as 5.0), hits give high values
Procedure, shortened: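 Each compound was tested on cln2 rad14 yeast. Inhibition of growth was calculated against vehicle-exposed controls.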
CCOC(=O)C(=N\Nc1cccc(C)c1C)/C(C)=N\NC(N)=S showed a growth inhibition of 14%.
CCN(CC)CCNc1ccc(C)c2oc3ccc(O)cc3c(=O)c12 showed a growth inhibition of 22%.
For O=C1C(C=NC(=S)c2ccccc2)=C(O)c2ccccc21, the growth inhibition was 48%.
For CCOC(=O)Cc1csc(/N=C\c2c(O)c3ccccc3oc2=O)n1, the growth inhibition was 21%.
In the case of CC(C)(CCCCC(C)(C)NCC1COc2ccccc2O1)NCC1COc2ccccc2O1 (stereo not drawn), the growth inhibition is reported as 76% (active).
Compound O=C1OC(c2ccc(O)cc2)=C(c2ccccc2)C1c1ccccc1 (stereo not drawn) has a growth inhibition of 26%.
Work on O=C(c1ccccc1)C(Br)CCCC(Br)C(=O)c1ccccc1 (stereo not drawn) yielded a growth inhibition of 32%.
CCC(c1ccc(O)cc1)C(O)(CC)c1ccc(O)cc1 (stereo not drawn) gave a growth inhibition of -1%.
In the case of Cn1cnc2[nH]c(Cl)nc(=S)c21, the growth inhibition is reported as 0%.
O=C(NCCN1CCCC1)c1cn2c(ccc3sc4ccccc4c(=O)c32)n1 showed a growth inhibition of 54%.
Work on CC(C)(C)OC(=O)CNC(=O)C(Cc1ccccc1)NC(=O)C(N)CSC(c1ccccc1)(c1ccccc1)c1ccccc1 (stereo not drawn) (H-Cys(Trt)-Phe-Gly-OtBu; configuration not given here) yielded a growth inhibition of 48%.
With C/C(=N/NC(N)=S)C(CN(C)C)C(C1=C(O)c2ccccc2OC1)c1ccccc1 (stereo not drawn) the growth inhibition was -1%.
For O=C(CC(=O)c1ccccc1)CC(=O)c1ccccc1Br, the growth inhibition was 75% (active).
In the case of O=C1OC2(c3ccccc31)c1cc(I)c(O)c(I)c1Oc1c2cc(I)c(O)c1I, the growth inhibition is reported as 98% (active).
For Nc1cc(Cl)c2c(c1)Cc1ccccc1-2, the growth inhibition was 94% (active).
In the case of C1=Cc2ccccc2/C1=C/c1ccccc1, the growth inhibition is reported as 56%.
Work on Cc1ccc(C2=CC(=O)/C(=C\C(=O)c3ccc(Cl)cc3)O2)cc1 yielded a growth inhibition of 38%.
In the case of CC1(c2ccc(S(=O)(=O)c3ccccc3)cc2)OC(=O)C=CC1=O (stereo not drawn), the growth inhibition is reported as 98% (active).
For CCCc1cc(-c2ccc(O)c(CCC)c2)ccc1O, the growth inhibition was 99% (active).
For CCOC(=O)N1c2ccc3ccccc3c2C=CC1C#N (stereo not drawn), the growth inhibition was 7%.
In the case of N#CNc1nc(N)c(-c2ccc(Cl)cc2)c(C(=O)Nc2ccc(Cl)c(Cl)c2)n1, the growth inhibition is reported as 1%.
With O=c1c(Cl)c(Cl)oc(Cl)c1Cl the growth inhibition was 99% (active).
Compound O=c1nc(-c2ccccc2)cc(-c2ccccc2O)[nH]1 has a growth inhibition of 61%.
With O=C(Cc1nc2ccccc2s1)C(=O)Nc1ccc(Cl)cc1 the growth inhibition was 2%.
In the case of c1ccc(OCC2c3ccccc3Nc3ccccc32)cc1, the growth inhibition is reported as 96% (active).
CCN(C(=O)C(F)(F)F)c1ccc2c(c1)C(=O)c1ccccc1-2 showed a growth inhibition of 20%.
Cc1cc2oc3c(ccc(=O)n3C)c(=O)c2c(C)c1Cl showed a growth inhibition of 13%.
For O=C(CC(O)(C(F)(F)F)C(F)(F)F)C(c1ccccc1)C(O)(C(F)(F)F)C(F)(F)F (stereo not drawn), the growth inhibition was 92% (active).
In the case of O=S(=O)(Sc1ccccc1)C(c1ccccc1)c1ccccc1, the growth inhibition is reported as 28%.
Compound COc1ccc2c3c(ccc2c1)NC(C(=O)O)CC3 (stereo not drawn) has a growth inhibition of 41%.
For N#CSc1ccc2nc(NCO)sc2c1, the growth inhibition was 89% (active).
In the case of CC(CN(C)C)C(=O)c1cn(C)c2ccccc12 (stereo not drawn), the growth inhibition is reported as 4%.
For Cc1cc(Cl)nc2ccc(Cc3ccc4nc(Cl)cc(C)c4c3)cc12, the growth inhibition was 13%.
With COc1ccc2c(c1)CN([C@@H](C)[C@H]1CC[C@H]3[C@@H]4CC[C@H]5C[C@@H](O)CC[C@]5(C)[C@H]4CC[C@]13C)CO2 the growth inhibition was 99% (active).
Work on FC(F)(F)c1nc(Cl)nc2nc[nH]c12 yielded a growth inhibition of 0%.
For CC(C)C1COC(c2ccc3ccccc3c2-c2c(O[Si](C)(C)C(C)(C)C)ccc3ccccc23)=N1 (stereo not drawn), the growth inhibition was 13%.
With COc1cc2c(c(C3C(=O)N(C)c4ccc(Br)cc43)c1OC)OCO2 (stereo not drawn) the growth inhibition was 12%.
For c1ccc2c3[nH]c(c2c1)=Nc1ccc(cc1)-c1nc2ccc(cc2o1)N=c1[nH]c(c2ccccc12)=Nc1ccc2nc(oc2c1)-c1ccc(cc1)N=3, the growth inhibition was 81% (active).
Compound c1ccc2nc3ccccc3nc2c1 has a growth inhibition of 36%.

Same assay, conditions: S. cerevisiae cln2 rad14 strain, at 50.0 µM, hits give high values
In the case of CCOC(=O)C(=N\Nc1cccc(C)c1C)/C(C)=N\NC(N)=S, the growth inhibition is reported as 64.1%.
Work on CCN(CC)CCNc1ccc(C)c2oc3ccc(O)cc3c(=O)c12 yielded a growth inhibition of 25.1%.
For O=C1C(C=NC(=S)c2ccccc2)=C(O)c2ccccc21, the growth inhibition was 10.1%.
Work on CCOC(=O)Cc1csc(/N=C\c2c(O)c3ccccc3oc2=O)n1 yielded a growth inhibition of 18.7%.
For CC(C)(CCCCC(C)(C)NCC1COc2ccccc2O1)NCC1COc2ccccc2O1 (stereo not drawn), the growth inhibition was 95% (active).
With O=C1OC(c2ccc(O)cc2)=C(c2ccccc2)C1c1ccccc1 (stereo not drawn) the growth inhibition was 99.5% (active).
Compound O=C(c1ccccc1)C(Br)CCCC(Br)C(=O)c1ccccc1 (stereo not drawn) has a growth inhibition of 67.2%.
Compound CCC(c1ccc(O)cc1)C(O)(CC)c1ccc(O)cc1 (stereo not drawn) has a growth inhibition of 26.1%.
With Cn1cnc2[nH]c(Cl)nc(=S)c21 the growth inhibition was 81.1% (active).
O=C(NCCN1CCCC1)c1cn2c(ccc3sc4ccccc4c(=O)c32)n1 showed a growth inhibition of 37.2%.
In the case of CC(C)(C)OC(=O)CNC(=O)C(Cc1ccccc1)NC(=O)C(N)CSC(c1ccccc1)(c1ccccc1)c1ccccc1 (stereo not drawn) (H-Cys(Trt)-Phe-Gly-OtBu; configuration not given here), the growth inhibition is reported as 41.3%.
Compound C/C(=N/NC(N)=S)C(CN(C)C)C(C1=C(O)c2ccccc2OC1)c1ccccc1 (stereo not drawn) has a growth inhibition of 65.8%.
In the case of O=C(CC(=O)c1ccccc1)CC(=O)c1ccccc1Br, the growth inhibition is reported as 85.5% (active).
For O=C1OC2(c3ccccc31)c1cc(I)c(O)c(I)c1Oc1c2cc(I)c(O)c1I, the growth inhibition was 98.8% (active).
Nc1cc(Cl)c2c(c1)Cc1ccccc1-2 showed a growth inhibition of -22.4%.
In the case of C1=Cc2ccccc2/C1=C/c1ccccc1, the growth inhibition is reported as 61.8%.
Cc1ccc(C2=CC(=O)/C(=C\C(=O)c3ccc(Cl)cc3)O2)cc1 gave a growth inhibition of 57%.
With CC1(c2ccc(S(=O)(=O)c3ccccc3)cc2)OC(=O)C=CC1=O (stereo not drawn) the growth inhibition was 99.2% (active).
In the case of CCCc1cc(-c2ccc(O)c(CCC)c2)ccc1O, the growth inhibition is reported as 99.3% (active).
For CCOC(=O)N1c2ccc3ccccc3c2C=CC1C#N (stereo not drawn), the growth inhibition was 95.5% (active).
In the case of N#CNc1nc(N)c(-c2ccc(Cl)cc2)c(C(=O)Nc2ccc(Cl)c(Cl)c2)n1, the growth inhibition is reported as -6.6%.
For O=c1c(Cl)c(Cl)oc(Cl)c1Cl, the growth inhibition was 94.5% (active).
O=c1nc(-c2ccccc2)cc(-c2ccccc2O)[nH]1 showed a growth inhibition of 33.8%.
For O=C(Cc1nc2ccccc2s1)C(=O)Nc1ccc(Cl)cc1, the growth inhibition was 75% (active).
c1ccc(OCC2c3ccccc3Nc3ccccc32)cc1 showed a growth inhibition of -51.8%.
Work on CCN(C(=O)C(F)(F)F)c1ccc2c(c1)C(=O)c1ccccc1-2 yielded a growth inhibition of -18.2%.
Compound Cc1cc2oc3c(ccc(=O)n3C)c(=O)c2c(C)c1Cl has a growth inhibition of 25.9%.
In the case of O=C(CC(O)(C(F)(F)F)C(F)(F)F)C(c1ccccc1)C(O)(C(F)(F)F)C(F)(F)F (stereo not drawn), the growth inhibition is reported as 90.5% (active).
O=S(=O)(Sc1ccccc1)C(c1ccccc1)c1ccccc1 showed a growth inhibition of -12.8%.
COc1ccc2c3c(ccc2c1)NC(C(=O)O)CC3 (stereo not drawn) showed a growth inhibition of 21.3%.
With N#CSc1ccc2nc(NCO)sc2c1 the growth inhibition was 96% (active).
CC(CN(C)C)C(=O)c1cn(C)c2ccccc12 (stereo not drawn) showed a growth inhibition of 12.6%.
In the case of Cc1cc(Cl)nc2ccc(Cc3ccc4nc(Cl)cc(C)c4c3)cc12, the growth inhibition is reported as 15.4%.
In the case of COc1ccc2c(c1)CN([C@@H](C)[C@H]1CC[C@H]3[C@@H]4CC[C@H]5C[C@@H](O)CC[C@]5(C)[C@H]4CC[C@]13C)CO2, the growth inhibition is reported as 98.2% (active).
FC(F)(F)c1nc(Cl)nc2nc[nH]c12 showed a growth inhibition of 17.4%.
For CC(C)C1COC(c2ccc3ccccc3c2-c2c(O[Si](C)(C)C(C)(C)C)ccc3ccccc23)=N1 (stereo not drawn), the growth inhibition was 92.7% (active).
Compound COc1cc2c(c(C3C(=O)N(C)c4ccc(Br)cc43)c1OC)OCO2 (stereo not drawn) has a growth inhibition of -3.8%.
In the case of c1ccc2c3[nH]c(c2c1)=Nc1ccc(cc1)-c1nc2ccc(cc2o1)N=c1[nH]c(c2ccccc12)=Nc1ccc2nc(oc2c1)-c1ccc(cc1)N=3, the growth inhibition is reported as 84% (active).
Work on c1ccc2nc3ccccc3nc2c1 yielded a growth inhibition of 41.8%.
